Where “and” joins values, the source holds several entries; their conditions need not be identical. Identical values can stand only once. Results filed as inconclusive are left out. Calls of active or inactive are those of the source. Unless noted, the call rests on the fitted dose curve; in most records, active means well fitted curve in the direction sought with a large enough effect; inconclusive means small, poorly fitted or top-dose-only effect, or another doubt; inactive means no such curve, though single readings can be large or run the other way.

Five molecules from PubChem BioAssay (NCATS) can be followed below.
Potency means the concentration at half of the fitted maximal effect.

The first assay in a line: qHTS assay for small molecule agonists of the antioxidant response element (ARE) signaling pathway (AID 651741; active means well fitted activation curve with a large enough effect in the signal ratio; the % refers to the signal ratio; on activation: % of control where 0% means no effect). The conditions noted are these: HepG2 ARE-bla reporter, beta-lactamase FRET ratio, 16 h; series mostly up to 96 µM; activation: at the top concentration. The procedure, abridged: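 Agonist activity is measured as ARE-driven beta-lactamase expression in a stable HepG2 reporter line, using 16 h compound treatment at 37 C and a FRET substrate fluorescence readout after 2 h.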
In the case of `[Cl][Sn]([c]1ccccc1)([c]1ccccc1)[c]1ccccc1`, the Potency is 486 nM (active).

For `S=C([S-])NCCNC(=S)[S-].[Mn+2]`, the Potency is 30.6 µM (active) and 27.3 µM (active).

As for `O=C(O)CN(CCN(CC(=O)O)CC(=O)O)CC(=O)O`, the “activation” value is 6.41% (inactive).

The next assay in a line: qHTS Assay for Identifying Gametocytocidal Compounds (AID 743244).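 On max response: on the % scale 0 is the no-effect control and ±100 the full control effect; actives lower the fluorescent signal which means gametocytes are killed.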 Particulars: P. falciparum 3D7 stage III-V gametocytes, alamarBlue, 72 h; max response: active compounds read low. The procedure, abridged: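 P. falciparum 3D7 stage III–V gametocytes (20,000 cells/well) were exposed to compounds for 72 h at 37 °C, 5% CO2. AlamarBlue was then added for 24 h; decreased resorufin fluorescence (Ex 525/Em 598 nm) indicated loss of viability.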
For `C[C@]12O[C@H](C[C@]1(O)CO)n1c3ccccc3c3c4c(c5c6ccccc6n2c5c31)CNC4=O`, the Potency is 2.51 µM (active).

Take `COc1cc(-c2ccc(-[n+]3nc(-c4ccccc4)nn3-c3ccc([N+](=O)[O-])cc3)c(OC)c2)ccc1-[n+]1nc(-c2ccccc2)nn1-c1ccc([N+](=O)[O-])cc1`: the Potency was 5.62 µM (active).

For `O=C(O)CN(CCN(CC(=O)O)CC(=O)O)CC(=O)O`, the max response is 12.5% (inactive).
